Source: PubChem BioAssay (NCATS)
Inconclusive results are not listed. The source made the active and inactive calls. Unless noted, the call rests on the fitted dose curve; in most records, active means well fitted curve in either direction with a large enough effect (not every such curve was filed as active); inconclusive means small, poorly fitted or top-dose-only effect, or another doubt; inactive means flat fitted curve, though single readings scatter.

Key:
[1] = AP1 Signaling Pathway (AID 357); details: ME-180 AP-1-bla reporter, EGF-induced, beta-lactamase ratio, 5 h; at 17.2 µM (top of the series) unless noted;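 further: ME-180 reporter cells stimulated with EGF at its EC50 level; on the % scale 0 is the no-effect control and ±100 the full control effect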
Method in brief: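 Cells are seeded overnight, exposed to compound titrations and an EC50 level of EGF for 5 hours at 37 °C, then loaded with CCF4 dye for 2.5 hours. Beta-lactamase activity under the AP-1 element is read as a blue/green ratio.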

[2] = NFAT Signaling Pathway (AID 444); details: Jurkat NFAT-bla M1, carbachol, beta-lactamase ratio, 5 h; at 17.2 µM (top of the series) unless noted;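 further: carbachol stimulus at about its EC50 of 1 µM final; on the % scale 0 is the no-effect control and ±100 the full control effect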
Method in brief: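 Read-out: CCF4 FRET ratio (460 nm/530 nm) after 1 h RT dye loading, used for %activity and AC50 from titration series. Cells: Jurkat NFAT-β-lactamase/M1 line, treated with compound plus 1 uM carbachol for 5 h, 37 °C.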

[3] = Stat Signaling Pathway (AID 446);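 further: ME-180 cervical cancer cells given 40 pM IL-6 alongside compound; SIE-controlled beta-lactamase reporter measured as 460/530 nm FRET emission ratio; on the % scale 0 is the no-effect control and ±100 the full control effect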
Method in brief: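 ME-180 SIE-bla cells; overnight plating; cpd + IL-6 40 pM, 5 h, 37 C; LiveBLAzer 2.5 h RT; 460/530 nm emission ratio. Normalized to 300 pM IL-6 and 125 nM JAK inhibitor controls.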

[4] = biological target: Glucocorticoid receptor (Homo sapiens) (UniProt P04150); test: GR-GFP Redistribution (AID 450;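 active means compounds whose dose series gives a full or clear partial fitted curve of increased nuclear translocation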; further: potency means the concentration at half of the fitted maximal effect); details: U2OS GR-GFP nuclear translocation, laser cytometry, 2 h
Sequence of Glucocorticoid receptor (Homo sapiens) (P04150 whole entry, looked up, the tested form may be a part): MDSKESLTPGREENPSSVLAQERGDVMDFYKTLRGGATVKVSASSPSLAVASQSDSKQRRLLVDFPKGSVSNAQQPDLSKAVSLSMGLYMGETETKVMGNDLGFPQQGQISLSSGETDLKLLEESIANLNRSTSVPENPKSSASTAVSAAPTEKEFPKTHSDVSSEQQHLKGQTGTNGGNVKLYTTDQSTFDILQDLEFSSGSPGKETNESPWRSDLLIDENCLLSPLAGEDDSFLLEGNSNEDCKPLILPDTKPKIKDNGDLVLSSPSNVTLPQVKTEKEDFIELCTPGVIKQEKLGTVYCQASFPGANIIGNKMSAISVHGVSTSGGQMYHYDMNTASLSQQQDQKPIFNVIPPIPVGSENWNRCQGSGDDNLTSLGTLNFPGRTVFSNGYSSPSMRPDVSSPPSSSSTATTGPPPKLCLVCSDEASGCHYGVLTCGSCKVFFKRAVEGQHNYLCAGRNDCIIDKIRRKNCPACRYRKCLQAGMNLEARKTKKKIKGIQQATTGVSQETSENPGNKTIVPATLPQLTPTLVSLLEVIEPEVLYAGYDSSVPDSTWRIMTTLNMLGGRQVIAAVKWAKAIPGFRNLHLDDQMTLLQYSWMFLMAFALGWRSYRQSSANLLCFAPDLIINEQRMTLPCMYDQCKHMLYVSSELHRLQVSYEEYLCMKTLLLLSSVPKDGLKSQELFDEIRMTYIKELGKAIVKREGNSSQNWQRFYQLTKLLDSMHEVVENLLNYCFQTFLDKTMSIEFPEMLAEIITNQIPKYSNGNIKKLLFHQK

[5] = biological target: Glucocorticoid receptor (Homo sapiens) (UniProt P04150); test: GR-EFC Redistribution (AID 451; calls by dose curve; further: potency means the concentration at half of the fitted maximal effect); details: CHO-K1 GR-EFC translocation, beta-gal luminescence, 2 h
Method in brief: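 Translocation of GR-ED fusion to nuclear EA restores b-gal, read by luminescence after 1 h room-temperature detection. Engineered CHO-K1 biosensor cells, 1,000/well, exposed 2 h at 37 C to titrations up to 46 uM final.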

[6] = biological target: Mitogen-activated protein kinase 10 (Mus musculus) (UniProt Q61831); test: JNK3 AlphaScreen Assay (AID 530);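 further: kinase came from lysate of stimulated human HepG2 cells; signal reports phosphorylation of biotinylated GST-cJun 1-79 at Ser73 with 10 µM ATP; on the % scale 0 is the no-effect control and ±100 the full control effect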
Method in brief: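 Room-temperature AlphaScreen kinase assay; pre-activated HepG2 lysate as JNK3 source, biotin-GST-cJun(1-79) substrate, 10 uM ATP, compound 15 min preincubation.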

[7] = biological target: 3',5'-cyclic-AMP phosphodiesterase 4B (Homo sapiens) (UniProt Q07343); test: qHTS Assay for Inhibitors of PDE-IV (AID 607; active means well fitted activation curve with a large enough effect in the main read-out, with a control signal flat, not every such curve was filed as active; further: % of control where 0% means no effect)
Sequence of 3',5'-cyclic-AMP phosphodiesterase 4B (Homo sapiens) (Q07343 whole entry, looked up): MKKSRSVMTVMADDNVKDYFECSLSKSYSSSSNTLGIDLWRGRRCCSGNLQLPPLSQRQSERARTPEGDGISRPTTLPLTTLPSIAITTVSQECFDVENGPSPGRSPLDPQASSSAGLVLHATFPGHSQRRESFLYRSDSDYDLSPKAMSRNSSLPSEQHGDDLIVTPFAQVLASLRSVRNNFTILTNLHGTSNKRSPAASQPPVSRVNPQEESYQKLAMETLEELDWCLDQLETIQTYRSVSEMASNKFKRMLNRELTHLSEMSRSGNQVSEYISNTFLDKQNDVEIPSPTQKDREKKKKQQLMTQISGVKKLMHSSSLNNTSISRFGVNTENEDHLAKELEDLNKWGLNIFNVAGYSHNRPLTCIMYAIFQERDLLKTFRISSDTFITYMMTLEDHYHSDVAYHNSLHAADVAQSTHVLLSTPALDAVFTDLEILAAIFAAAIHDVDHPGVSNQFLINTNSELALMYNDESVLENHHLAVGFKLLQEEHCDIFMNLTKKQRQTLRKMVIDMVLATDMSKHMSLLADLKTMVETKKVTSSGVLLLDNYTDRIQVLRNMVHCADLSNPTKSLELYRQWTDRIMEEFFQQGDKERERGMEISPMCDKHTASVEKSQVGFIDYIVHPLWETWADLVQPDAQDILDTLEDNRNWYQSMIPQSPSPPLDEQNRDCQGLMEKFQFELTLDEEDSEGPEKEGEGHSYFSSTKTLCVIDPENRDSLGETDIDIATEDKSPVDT
Method in brief: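 ACTOne HEK293 cells carry a modified cAMP-gated CNG channel and express endogenous PDE4; plated 1000 cells/well, compounds up to 22.9 uM final. Membrane-potential dye fluorescence (ex 535/em 590) was read; parental cells received 10 uM forskolin + 100 uM RO 20-1724.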

[8] = qHTS Assay for Identification of Small Molecule Agonists for Thrombopoietin (TPO) Signaling Pathway (AID 917; active means well fitted curve in the direction sought with a large enough effect; an effect the other way counts as inactive or inconclusive; further: on the % scale 0 is the no-effect control and ±100 the full control effect)
Method in brief: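 Reporter: GpIIb promoter–luciferase in murine Ba/F3 expressing human TPO receptor. Pre-starved of IL-3 overnight; compounds with 26 pM TPO, 24 hrs, 37 C/5% CO2; luminescence read.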

[9] = biological target: Pyruvate kinase (Leishmania mexicana) (UniProt Q27686); test: qHTS Validation Assay for Inhibitors of Leishmania Mexicana Pyruvate Kinase (AID 945; active means well fitted curve in the direction sought with a large enough effect; an effect the other way counts as inactive or inconclusive;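 further: 0% = DMSO only neutral control wells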)
Sequence of Pyruvate kinase (Leishmania mexicana) (Q27686 2-499 E452W): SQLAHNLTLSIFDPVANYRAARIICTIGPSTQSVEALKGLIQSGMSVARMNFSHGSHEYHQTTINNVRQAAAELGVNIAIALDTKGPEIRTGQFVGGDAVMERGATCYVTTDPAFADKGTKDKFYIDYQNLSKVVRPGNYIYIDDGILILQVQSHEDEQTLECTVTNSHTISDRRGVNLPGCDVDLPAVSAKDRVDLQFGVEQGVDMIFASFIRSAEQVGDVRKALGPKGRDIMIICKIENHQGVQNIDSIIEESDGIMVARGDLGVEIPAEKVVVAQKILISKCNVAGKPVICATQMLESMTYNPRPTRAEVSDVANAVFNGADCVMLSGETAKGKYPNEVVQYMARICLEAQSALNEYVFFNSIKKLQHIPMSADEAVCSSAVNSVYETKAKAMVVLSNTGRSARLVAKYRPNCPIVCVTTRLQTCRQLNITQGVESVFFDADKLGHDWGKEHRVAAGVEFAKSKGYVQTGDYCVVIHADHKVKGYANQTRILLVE
Method in brief: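 Compounds are tested as eight-point concentration series. Reactions contain 0.2 nM LmPYK E451W, 0.5 mM PEP, 0.1 mM ADP, 7 mM MgCl2 and 50 mM KCl at pH 7.2, run 1 h at room temperature, then read by PKLight luminescence.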

[10] = biological target: Pyruvate kinase PKM (Homo sapiens) (UniProt P14618); test: qHTS Assay for Activators of Human Muscle Pyruvate Kinase (AID 954; active means well fitted curve in the direction sought with a large enough effect, not every such curve was filed as active;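 further: 0% = uninhibited enzyme and -100% = no enzyme or full thiadiazolimine inhibition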)
Sequence of Pyruvate kinase PKM (Homo sapiens) (P14618 whole entry, looked up): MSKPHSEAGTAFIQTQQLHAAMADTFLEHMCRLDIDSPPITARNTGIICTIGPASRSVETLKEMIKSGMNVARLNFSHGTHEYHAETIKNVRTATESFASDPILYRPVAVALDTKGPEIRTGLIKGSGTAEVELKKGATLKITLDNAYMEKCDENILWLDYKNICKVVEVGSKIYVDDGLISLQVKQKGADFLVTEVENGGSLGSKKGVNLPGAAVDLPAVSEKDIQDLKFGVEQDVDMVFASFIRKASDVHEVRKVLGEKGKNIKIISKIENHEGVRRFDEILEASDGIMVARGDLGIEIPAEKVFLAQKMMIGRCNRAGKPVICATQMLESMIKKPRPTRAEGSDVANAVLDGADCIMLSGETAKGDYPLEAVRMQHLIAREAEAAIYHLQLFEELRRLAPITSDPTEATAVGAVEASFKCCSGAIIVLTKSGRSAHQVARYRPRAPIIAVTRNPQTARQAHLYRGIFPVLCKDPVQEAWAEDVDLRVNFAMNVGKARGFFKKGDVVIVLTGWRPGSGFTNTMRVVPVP
Method in brief: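 Luminescence from a luciferase ATP-detection/stop reagent reported PKM2 activity. Reactions contained 0.1 nM purified human enzyme, 0.5 mM PEP, 0.1 mM ADP and 7 mM MgCl2 at pH 7.2, run 1 h at RT.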

[11] = biological target: Alpha-galactosidase (Coffea arabica) (UniProt Q42656); test: Counterscreen for Glucocerebrosidase Inhibitors: qHTS Assay for Coffee Bean alpha-Galactosidase at pH 4.5 (AID 957; active means well fitted curve in the direction sought with a large enough effect; an effect the other way counts as inactive or inconclusive;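 further: plate controls were enzyme alone for no effect and no enzyme for full effect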)
Sequence of Alpha-galactosidase (Coffea arabica) (Q42656 whole entry, looked up): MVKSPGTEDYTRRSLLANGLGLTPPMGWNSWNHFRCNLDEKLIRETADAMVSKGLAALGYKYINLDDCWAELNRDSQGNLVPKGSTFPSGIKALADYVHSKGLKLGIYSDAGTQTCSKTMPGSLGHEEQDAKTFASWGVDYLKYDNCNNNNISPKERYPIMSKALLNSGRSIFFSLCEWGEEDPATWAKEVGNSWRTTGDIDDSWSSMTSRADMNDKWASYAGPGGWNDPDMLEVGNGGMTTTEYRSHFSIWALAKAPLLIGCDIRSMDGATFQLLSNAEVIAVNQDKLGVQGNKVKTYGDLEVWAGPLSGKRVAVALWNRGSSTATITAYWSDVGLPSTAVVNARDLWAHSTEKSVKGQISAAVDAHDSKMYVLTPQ
Method in brief: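 AC50 values derive from Hill-equation modeling of concentration-response data, normalized to no-enzyme and full-activity controls. The pH 4.5 citrate assay used 2 nM coffee bean enzyme and 80 uM fluorogenic substrate for 20 min.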

[12] = biological target: alpha-glucosidase (Oryza sativa, rice) (UniProt Q653V4); test: Counterscreen for Glucocerebrosidase Inhibitors: qHTS Assay for Rice alpha-Glucosidase at pH 5.0 (AID 997; active means well fitted curve in the direction sought with a large enough effect; an effect the other way counts as inactive or inconclusive;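 further: 0% = full activity with enzyme and -100% = basal without enzyme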)
Method in brief: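 Rice alpha-glucosidase (4 nM final) with 400 uM 4-methylumbelliferyl-alpha-D-glucopyranoside in citrate buffer pH 5.0, 20 min at room temperature, stopped at pH 10; fluorescence 365/440 nm, compounds 0.7 nM–77 uM, AC50 from Hill fits.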

[13] = biological target: Alpha-galactosidase (Coffea arabica) (UniProt Q42656); test: Counterscreen for Glucocerebrosidase Inhibitors: qHTS Assay for Coffee Bean alpha-Galactosidase at pH 5.9 (AID 998; active means well fitted curve in the direction sought with a large enough effect; an effect the other way counts as inactive or inconclusive;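 further: plate controls were uninhibited enzyme for no effect and no-enzyme basal signal for full effect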)
Method in brief: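 Compounds were titrated from 0.7 nM to 77 uM against green coffee bean alpha-galactosidase (2 nM) using 80 uM fluorogenic 4-methylumbelliferyl substrate. After 20 min at room temperature, reactions were stopped at pH 10 and read by fluorescence.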

[14] = biological target: Ubiquitin carboxyl-terminal hydrolase 1 (Homo sapiens) (UniProt O94782); test: Inhibitors of USP1/UAF1: Pilot qHTS (AID 504865; active means well fitted curve in the direction sought with a large enough effect; an effect the other way counts as inactive or inconclusive;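 further: rhodamine fluorescence freed from ubiquitin-rhodamine substrate followed over time; top concentration of the series differs between compounds; on the % scale 0 is the no-effect control and ±100 the full control effect; nearly all actives have a fitted effect of over 35% in size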)
Sequence of Ubiquitin carboxyl-terminal hydrolase 1 (Homo sapiens) (O94782 whole entry, looked up): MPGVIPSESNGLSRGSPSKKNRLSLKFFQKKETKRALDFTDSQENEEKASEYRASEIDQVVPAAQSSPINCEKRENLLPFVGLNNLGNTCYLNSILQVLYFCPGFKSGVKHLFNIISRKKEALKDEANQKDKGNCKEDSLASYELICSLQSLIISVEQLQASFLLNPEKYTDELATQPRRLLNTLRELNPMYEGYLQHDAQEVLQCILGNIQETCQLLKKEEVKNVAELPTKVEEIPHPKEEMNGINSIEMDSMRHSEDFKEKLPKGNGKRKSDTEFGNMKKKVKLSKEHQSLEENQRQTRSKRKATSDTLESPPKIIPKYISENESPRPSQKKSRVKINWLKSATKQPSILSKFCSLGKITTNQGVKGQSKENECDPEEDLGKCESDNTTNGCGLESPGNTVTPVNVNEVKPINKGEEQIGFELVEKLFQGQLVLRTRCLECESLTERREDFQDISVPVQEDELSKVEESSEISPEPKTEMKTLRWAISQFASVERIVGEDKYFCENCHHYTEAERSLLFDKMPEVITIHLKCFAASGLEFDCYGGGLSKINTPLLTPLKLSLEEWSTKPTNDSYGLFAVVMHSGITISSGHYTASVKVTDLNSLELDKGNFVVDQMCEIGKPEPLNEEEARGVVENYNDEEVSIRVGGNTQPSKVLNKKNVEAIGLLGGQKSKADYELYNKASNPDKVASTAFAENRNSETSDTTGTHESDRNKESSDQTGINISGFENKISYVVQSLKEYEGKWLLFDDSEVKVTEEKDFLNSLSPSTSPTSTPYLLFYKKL
Method in brief: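 Deubiquitinase activity followed as kinetic rhodamine fluorescence release from 150 nM Ub-Rho. 1 nM USP1/UAF1 with compound, after 15 min room-temperature preincubation, in HEPES pH 7.8 buffer containing TCEP, EDTA, BSA and Tween-20.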

O=c1[nH]c(=O)n(C2CCCCC2)c(O)c1C=NCCCn1ccnc1
inactive: activity change, negative = inhibition [1] 0.159% | activity change, negative = inhibition [2] -4.42% | outcome [3] | Potency [4] > 20.6 µM

CN1CCc2c(c(N3CCCCC3)nc3n[nH]c(N)c23)C1
inactive: activity change, negative = inhibition [1] -3.37% | activity change, negative = inhibition [2] -4.59% | outcome [3] | Potency [4] > 20.6 µM

CC1=NOC2(C)Nc3ncnn3C(c3ccccc3)C12 (configuration not stated)
inactive: activity change, negative = inhibition [1] 20.5% | activity change, negative = inhibition [2] -2.94% | outcome [3] | Potency [4] > 20.6 µM

COc1cccc(-n2c(C)nc3ccccc3c2=O)c1
inactive: activity change, negative = inhibition [1] 10.2% | activity change, negative = inhibition [2] 3.48% | Potency [4] > 20.6 µM

CC[C@H](CO)NC(=O)[C@@H]1C=C2c3cccc4[nH]cc(c34)C[C@@H]2N(C)C1
inactive: activity change, negative = inhibition [1] 2.51% [at 38 µM] | activity change, negative = inhibition [2] -0.886% [at 38 µM] | outcome [3] | Potency [5] > 46 µM | outcome [6] | outcome [7] | outcome [8] | Potency [9] | outcome [10] | outcome [11] | outcome [12] | outcome [13]

O=c1[nH]c(=O)n(CCc2ccccc2)c(O)c1C=NCCCn1ccnc1
inactive: activity change, negative = inhibition [1] -11% | activity change, negative = inhibition [2] -27.5% | outcome [3] | Potency [4] > 20.6 µM

CCOC(=O)[C@]1(C#N)[C@@H]2C=CC(C(C)=O)=CN2[C@@H](C(N)=O)[C@@H]1c1ccsc1
inactive: activity change, negative = inhibition [1] -0.365% | activity change, negative = inhibition [2] -15.2% | outcome [3] | Potency [4] > 20.6 µM

CCCC12CN3CN(C1)CC(CCC)(C3)C2O (configuration not stated)
inactive: activity change, negative = inhibition [1] 21.7% | activity change, negative = inhibition [2] -5.01% | outcome [3] | Potency [4] > 20.6 µM

O=C1CC[C@]2(O)[C@H]3Cc4ccc(O)c5c4[C@@]2(CCN3CC2CC2)[C@@H]1O5
inactive: activity change, negative = inhibition [1] 3.41% | activity change, negative = inhibition [2] 9.93% | outcome [3] | outcome [6] | Potency [14]

COc1ccc(C(=O)CC2C(=O)N(C)C(=O)N(C)C2=O)cc1
inactive: activity change, negative = inhibition [1] 8.4% | activity change, negative = inhibition [2] -29.5% | outcome [3] | Potency [4] > 20.6 µM

Nc1ccc(C2(c3ccc(N)cc3)CN3CCC2CC3)cc1
inactive: activity change, negative = inhibition [1] 7.52% | activity change, negative = inhibition [2] -2.19% | outcome [3] | Potency [4] > 20.6 µM
